# Measurements as given in the supplement of paper PMC10127200.
# Counter-ions that a name gives are not always drawn.
# System: A549
# Assay: Euclidean distance of Cell Painting phenotypic profile (signed KS, 77 features) to DMSO centroid (dimensionless distance); 5 or 10 uM (library dependent); higher = stronger phenotypic change vs DMSO (phenoactivity)
# Conditions: 48 h
# Procedure, shortened: (§1)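 Five cancer lines, together with a healthy fibroblast line, received library compounds for 48 h at a library-dependent 10 or 5 uM and 0.1% DMSO final. Harmony then derived 77 features from confocal 20X images (9 fields/well) of the stained cells, scoring each as a signed Kolmogorov-Smirnov statistic against same-plate vehicle wells. After plate-position correction, correlation weighting and replicate averaging at the top dose, phenoactivity was taken as each profile's Euclidean distance to the median vehicle profile.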
row,Compound,Euclidean distance
1,Nc1ccc2ncnc(NCCc3ccc(Oc4ccccc4)cc3)c2c1,1.95
2,O=S1(=O)CCN(CN2CCS(=O)(=O)NC2)CN1 [Taurolidine],0.797
3,CC(C)Nc1cccnc1N1CCN(C(=O)c2cc3cc(NS(C)(=O)=O)ccc3[nH]2)CC1 [Delavirdine (mesylate)],0.811
4,CC(COc1ccccc1Cc1ccccc1)N1CCCCC1 (stereo not given) [Benproperine phosphate],1.63
5,CCC/C=C1\OC(=O)C2=C1CCC=C2 [Ligustilide],0.613
6,Cc1cnc(NC(=O)Nc2cc(Br)c(C)cc2OC[C@@H]2CNCCO2)cn1,1.52

# System: DU145
# Assay: as above
# Conditions: 48 h
# Procedure, shortened: as §1
row,Compound,Euclidean distance
1,COc1cc([C@@H]2c3cc4c(cc3[C@@H](O[C@@H]3O[C@@H]5CO[C@@H](C)O[C@H]5[C@H](O)[C@H]3O)[C@H]3COC(=O)[C@H]23)OCO4)cc(OC)c1O [Etoposide],3.62
2,O=C(c1ccc(F)c(F)c1Nc1ccc(I)cc1F)N1CC(O)([C@@H]2CCCCN2)C1 [Cobimetinib (GDC-0973. RG7420)],3.23
3,Cc1c(F)cccc1NC(=O)Nc1ccc(Cl)c(S(=O)(=O)[C@H]2CCCNC2)c1O,0.758
4,Nc1nc2[nH]cc(CCc3ccc(C(=O)N[C@@H](CCC(=O)O)C(=O)O)cc3)c2c(=O)[nH]1 [Pemetrexed],1.14
5,COc1ccccc1N1CCN(CCN2C(=O)CC3(CCCC3)CC2=O)CC1,1.3
6,CC[C@H]1OC(=O)[C@@](C)(F)C(=O)[C@H](C)[C@@H](O[C@@H]2O[C@H](C)C[C@H](N(C)C)[C@H]2O)[C@](C)(OC)C[C@@H](C)C(=O)[C@H](C)[C@H]2N(CCCCn3cc(-c4cccc(N)c4)nn3)C(=O)O[C@]12C [Solithromycin],1.57
7,C[C@]12CC[C@@H]3c4ccc(O)cc4CC[C@H]3[C@@H]1CCC2=O [Estrone],0.761
8,Oc1c2ccccc2c2c3c(cccc13)N=N2,0.792
9,C=C1/C(=C\C=C2/CCC[C@]3(C)[C@@H]([C@H](C)CCCC(C)(C)O)CC[C@@H]23)C[C@@H](O)C[C@@H]1O [Calcitriol],1.24
10,Cc1c(-c2cnccn2)ssc1=S [Oltipraz],0.666
11,Cc1c(Nc2ncccc2C(=O)O)cccc1C(F)(F)F [Flunixin Meglumin],0.874
12,CO/N=C(\C(=O)N[C@@H]1C(=O)N2C(C(=O)O)=C(COC(C)=O)CS[C@H]12)c1csc(N)n1 [Cefotaxime sodium],0.877
13,c1coc(CNc2ncnc3[nH]cnc23)c1 [Kinetin],0.682
14,CC[C@]1(O)C[C@H]2CN(CCc3c([nH]c4ccccc34)[C@@](C(=O)OC)(c3cc4c(cc3OC)N(C=O)[C@H]3[C@@](O)(C(=O)OC)[C@H](OC(C)=O)[C@]5(CC)C=CCN6CC[C@]43[C@@H]65)C2)C1 [Vincristine],4.78
15,Nc1ncnc2c1ncn2[C@@H]1O[C@H](CO)[C@@H](O)[C@@H]1O [Vidarabine monohydrate],0.966
16,COCCCN1CCC(NC(=O)c2cc(Cl)c(N)c3c2OCC3)CC1 [Prucalopride Succinat],0.699
17,OC(CCCN1CCCCC1)(c1ccccc1)c1ccccc1 [Diphenidol HCl],0.884
18,CN(C)CC/C=C1/c2ccccc2COc2ccc(CC(=O)O)cc21 [Olopatadine HCl],0.865
19,NC(=O)c1cnccn1 [Pyrazinamide],0.786
20,CC(C)NCC(O)c1ccc(O)c(O)c1 (stereo not given) [Isoproterenol sulfate dihydrate],2.58

row,Compound,Euclidean distance
1,Cc1cc(F)c(Nc2ncnc3cc(OCc4ccccc4)ccc23)cc1O,0.521
2,CCCCCCCCCC(=O)CC(O)S(=O)(=O)O (stereo not given) [Sodium Houttuyfonate],1.5
3,Oc1c(Br)cc(Br)c2cccnc12 [Broxyquinoline],1.01
4,Nc1ccn([C@H]2CC[C@@H](CO)O2)c(=O)n1 [Zalcitabine],1.6
5,Cc1cccc(-c2[nH]c(C(C)(C)C)nc2-c2ccc3nccnc3c2)n1,0.741
6,O=C(CCCCCN1C(=O)c2cccc3cccc(c23)C1=O)NO [Scriptaid],2.28
7,C[C@]12CCC3=C4CCC(=O)C=C4CC[C@H]3[C@@H]1CC[C@@]2(O)CC#N [Dienogest],1.61
8,O=C(O)[C@@H](S)[C@@H](S)C(=O)O [Succimer],1.53
9,Cc1c(-c2ccc(O)cc2)n(Cc2ccc(OCCN3CCCCCC3)cc2)c2ccc(O)cc12 [Bazedoxifene HCl],3.42
10,Nc1ccn([C@@H]2O[C@H](CO)[C@@H](O)[C@@H]2O)c(=O)n1 [Cytarabine],2.54
11,COc1cnc(NS(=O)(=O)c2ccc(N)cc2)nc1 [Sulfameter],0.768
12,CC(C)c1ccc2oc3nc(N)c(C(=O)O)cc3c(=O)c2c1 [Amlexanox],0.886
13,CCCN1C[C@H](C)[C@@H](O)[C@](C)(O)[C@@H](CC)OC(=O)[C@H](C)[C@@H](O[C@H]2C[C@@](C)(OC)[C@@H](O)[C@H](C)O2)[C@H](C)[C@@H](O[C@@H]2O[C@H](C)C[C@H](N(C)C)[C@H]2O)[C@](C)(O)C[C@H]1C [Gamithromycin],1.98
14,Nc1ccc2ncnc(NCCc3ccc(Oc4ccccc4)cc3)c2c1,1.06
15,O=S1(=O)CCN(CN2CCS(=O)(=O)NC2)CN1 [Taurolidine],0.913
16,CC(C)Nc1cccnc1N1CCN(C(=O)c2cc3cc(NS(C)(=O)=O)ccc3[nH]2)CC1 [Delavirdine (mesylate)],2.31
17,CC(COc1ccccc1Cc1ccccc1)N1CCCCC1 (stereo not given) [Benproperine phosphate],1.72
18,CCC/C=C1\OC(=O)C2=C1CCC=C2 [Ligustilide],0.83
19,Cc1cnc(NC(=O)Nc2cc(Br)c(C)cc2OC[C@@H]2CNCCO2)cn1,1.04
